Drawing on the antibiotic and cytotoxicity screens of Wong et al. (2023), this text covers cytotoxicity call for 41 compounds.

Out of some 39,000 compounds screened, about 3,300 (8.5%) were called active. The entries come from a sample that favours actives as a whole.

For this test, the system named is HepG2. Put plainly: cytotoxicity call (relative viability < 0.9). As to conditions: 10 µM.
For the compound `Cc1ccc(S(=O)(=O)Nc2ccc3c(c2)C(=O)N([C@H](C)CO)C[C@H](C)[C@@H](CN(C)Cc2ccc4c(c2)OCO4)OCCCC[C@@H](C)O3)cc1`, the cytotoxicity call is “inactive”.
To `C[C@@H]1CN([C@@H](C)CO)C(=O)c2cccc(NC(=O)c3ccncc3)c2O[C@@H]1CN(C)Cc1ccncc1` belongs “inactive”; to `CO[C@@H]1CN(C)C(=O)c2cc(NC(=O)NC3CCCCC3)ccc2OC[C@H](C)N(CCc2ccccc2)C[C@@H]1C`, “inactive”.
Then `Cc1cn([C@H]2O[C@@H](CO)[C@H](O)[C@H]2F)c(=O)[nH]c1=O`, with “inactive”.
Then `CN1C(=O)c2cc(NC(=O)Cc3cccs3)ccc2OC[C@@H]2O[C@@H](CC(=O)NCCc3ccncc3)CC[C@@H]21`, with “inactive”.
Regarding `C[C@H]1CN([C@@H](C)CO)S(=O)(=O)c2ccc(C#CCN(C)C)cc2O[C@@H]1CN(C)Cc1ccc(F)cc1`, the cytotoxicity call is “inactive”.
To `COc1ccc(NC(=O)N(C)C[C@@H]2Oc3ccc(NC(=O)C4CC4)cc3CC(=O)N([C@H](C)CO)C[C@H]2C)cc1` belongs “inactive”.
To `O=C(O)CCC(=O)NCc1cccnc1` belongs “inactive”; to `C[C@H](CO)N1C[C@H](C)[C@H](CN(C)C(=O)Nc2ccc3c(c2)OCO3)Oc2ccc(NC(=O)Nc3cccc4ccccc34)cc2C1=O`, “inactive”; to `Cc1ccc(S(=O)(=O)N[C@@H](Cc2ccccc2)C(=O)NCCCn2cc(-c3ccc(C(=O)NO)s3)nn2)cc1`, “inactive”.
With `C[C@H](CO)N1C[C@H](C)[C@H](CN(C)Cc2ccc(Oc3ccccc3)cc2)Oc2ccc(NC(=O)CCC(F)(F)F)cc2CC1=O`, the cytotoxicity call was “active”.
To `CC(C)NC(=O)Nc1ccc2c(c1)C(=O)N([C@H](C)CO)C[C@@H](C)[C@@H](CN(C)C(=O)C1CCCCC1)OCCCC[C@H](C)O2` belongs “inactive”; to `C[C@H]1CN([C@@H](C)CO)C(=O)Cc2cc(NC(=O)Nc3cccc4ccccc34)ccc2O[C@H]1CN(C)Cc1ccc(Oc2ccccc2)cc1`, “active”.
To `O=C(C[C@H]1CC[C@H]2[C@@H](COC[C@@H](O)CN2C(=O)c2ccccc2)O1)N1CCOCC1` belongs “inactive”; to `COCC(=O)N1C[C@H](C)[C@H](OC)CN(C)C(=O)c2cc(NC(=O)c3ccc(OC)cc3)ccc2OC[C@@H]1C`, “inactive”.
Consider `C[C@H](CO)N1C[C@H](C)[C@H](CN(C)S(=O)(=O)c2ccc(F)cc2)Oc2c(NC(=O)c3cnccn3)cccc2C1=O`, for which the cytotoxicity call is “inactive”.
On to `C[C@@H]1CN([C@@H](C)CO)C(=O)Cc2cc(NC(=O)Nc3cccc4ccccc34)ccc2O[C@@H]1CN(C)CC1CCCCC1`, for which the cytotoxicity call is “active”.
Then `Cc1noc(C)c1NC(=O)Nc1ccc2c(c1)C(=O)N([C@@H](C)CO)C[C@H](C)[C@@H](CN(C)Cc1ccc(Cl)c(Cl)c1)O2`, with “inactive”; and `NC(=O)CC[C@@H](N)C(=O)O`, with “inactive”.
To `C[C@@H]1CN([C@H](C)CO)C(=O)Cc2cc(NC(=O)Nc3ccc(C(F)(F)F)cc3)ccc2O[C@H]1CN(C)C(=O)Nc1ccc(F)cc1` belongs “inactive”; to `CCS(=O)(=O)N1C[C@]2(C1)CN([C@@H](CO)c1[nH]c3cc(ccc3c12)OC)C(=O)Nc1c(noc1C)C`, “inactive”; to `Cc1ccc(S(=O)(=O)Nc2cccc3c2O[C@@H](CN(C)Cc2ccc(Cl)c(Cl)c2)[C@@H](C)CN([C@@H](C)CO)C3=O)cc1`, “inactive”.
`C[C@@H]1CN([C@@H](C)CO)C(=O)c2cc(NS(=O)(=O)c3ccc(F)cc3)ccc2O[C@H]1CN(C)CC1CC1`: the cytotoxicity call is “inactive”.
Turning to `C[C@H]1CCCCO[C@H](CN(C)C)[C@@H](C)CN([C@@H](C)CO)C(=O)c2cc(NC(=O)Nc3ccc(C(F)(F)F)cc3)ccc2O1`, the cytotoxicity call is “inactive”.
To `NC(=S)Nc1ccncc1` belongs “inactive”.
Then `C[C@H]1CN([C@@H](C)CO)C(=O)Cc2cc(NC(=O)Cc3cn(C)c4ccccc34)ccc2O[C@@H]1CN(C)S(C)(=O)=O`, with “inactive”.
Then `CCCCCCCCCCCCCCCCOP(=O)([O-])OCC[N+](C)(C)C`, with “inactive”; and `C[C@@H]1CN([C@H](C)CO)C(=O)c2cc(NC(=O)C3CCCCC3)ccc2O[C@@H](C)CCCCO[C@H]1CN(C)C(=O)C1CCCCC1`, with “inactive”; and `COc1ccc2c(c1)OCC(Cc1ccc(OC)c(O)c1)C2=O` (configuration not stated), with “active”.
For the compound `C=CC(=O)N1C[C@@H]2CC[C@H](O)[C@@H]2C1`, the cytotoxicity call is “inactive”.
With `C[C@@H]1CCCCO[C@H](CN(C)C(=O)Nc2cccc3ccccc23)[C@@H](C)CN([C@@H](C)CO)C(=O)c2cc(NC(=O)Cc3ccccc3)ccc2O1`, the cytotoxicity call is “inactive”.
To `C[C@@H]1CN([C@@H](C)CO)C(=O)c2cc(NS(=O)(=O)c3ccc(Cl)cc3)ccc2O[C@@H](C)CCCCO[C@@H]1CN(C)Cc1ccncc1` belongs “inactive”; to `C[C@H]1CCCCO[C@@H](CN(C)CC2CCCCC2)[C@@H](C)CN([C@@H](C)CO)C(=O)c2cc(NC(=O)CCCN(C)C)ccc2O1`, “active”.
Then `COc1ccc2cc1Oc1ccc(cc1)CC1c3c(cc4c(c3Oc3cc5c(cc3OC)CCN(C)C5C2)OCO4)CCN1C` (configuration not stated), with “active”; and `COc1ccc(NC(=O)Nc2ccc3c(c2)CC(=O)N([C@@H](C)CO)C[C@@H](C)[C@H](CN(C)Cc2ccc(-c4ccccc4)cc2)O3)cc1`, with “active”; and `COc1ccc(CN(C)C[C@@H]2OCCCC[C@H](C)Oc3ccc(NC(=O)Nc4ccc(C(F)(F)F)cc4)cc3C(=O)N([C@H](C)CO)C[C@@H]2C)cc1`, with “active”.
On to `C[C@@H]1CN([C@H](C)CO)C(=O)Cc2cc(NC(=O)C3CC3)ccc2O[C@@H]1CN(C)S(=O)(=O)c1ccc(Cl)cc1`, for which the cytotoxicity call was “inactive”.
Consider `Cc1noc(C)c1S(=O)(=O)Nc1ccc2c(c1)C(=O)N([C@H](C)CO)C[C@H](C)[C@H](CN(C)C)OCCCC[C@H](C)O2`, for which the cytotoxicity call was “inactive”.
To `C=CCOC(=O)[C@@H]1[C@@H]2C=C[C@]3(O2)[C@H](C(=O)N(CC=C)Cc2ccccc2)N(c2cccc(Cl)c2CO)C(=O)[C@@H]13` belongs “inactive”.
As for `COc1ccc(S(=O)(=O)N(C)C[C@@H]2Oc3ncc(C#Cc4ccccc4)cc3C(=O)N([C@H](C)CO)C[C@@H]2C)cc1`, the cytotoxicity call is “inactive”.
To `COc1c(N2CC3CCCNC3C2)c(F)cc2c(=O)c(C(=O)O)cn(C3CC3)c12.Cl` (configuration not stated) belongs “inactive”.
